Hit rate of the full screen: of about 5,500 compounds, about 2,000 (36%) were called active. Another 18% or so got no clear call; they are omitted. No stated cut-off is given here; in the data, active means normalized growth mostly below about 0.91 (no sharp cut-off); inconclusive means no clear call, values can overlap the other calls; inactive means mostly above about 0.92. The list shows a part of the results.
Test: chemical genetic growth profiling, strain panel (AID 1159580);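 further: tested at 20 µM; growth read once vehicle control cultures reached saturation at 30 °C; 1 = growth at the plate median or of vehicle wells; lower values mean less growth of the strain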
Conditions: S. cerevisiae deletion strains, growth OD

Measured: normalized growth

CCC1OC(=O)[C@H](C)C(=O)[C@H](C)[C@@H](OC2O[C@H](C)C[C@H](N(C)C)[C@H]2O)[C@](C)(OC)C2(CCCn3cnc(-c4cccnc4)c3)C[C@@H](C)C(=O)[C@H](C)[C@H]3N(C2)C(=O)O[C@]13C (stereo partly drawn)
inactive: locus YAL013W, strain DEP1, hits give low values 1 | locus YAL021C, strain ccr4, hits give low values 0.973 | locus YAL026C, strain drs2, hits give low values 0.976 | locus YAL030W, strain snc1, hits give low values 0.981 | locus YBL061C, strain skt5, hits give low values 0.98 | locus YBR009C, strain hhf1, hits give low values 0.962 | locus YBR021W, strain FUR4, hits give low values 1 | locus YBR023C, strain chs3, hits give low values 0.998 | locus YBR171W, strain sec66, hits give low values 0.984 | locus YBR229C, strain ROT2, hits give low values 1 | locus YBR231C, strain swc5, hits give low values 0.984 | locus YBR279W, strain paf1, hits give low values 0.996 | locus YCL011C, strain gbp2, hits give low values 0.981 | locus YCL016C, strain dcc1, hits give low values 0.975 | locus YCL029C, strain bik1, hits give low values 1 | locus YCL069W, strain vba3, hits give low values 0.979 | locus YCR088W, strain abp1, hits give low values 0.979 | locus YDL005C, strain med2, hits give low values 0.989 | locus YDL035C, strain GPR1, hits give low values 1.01 | locus YDL040C, strain nat1, hits give low values 0.982 | locus YDL074C, strain BRE1, hits give low values 1.02 | locus YDL101C, strain DUN1, hits give low values 1.01 | locus YDL134C, strain PPH21, hits give low values 1.01 | locus YDL185W, strain tfp1, hits give low values 1.01 | locus YDL192W, strain arf1, hits give low values 1.01 | locus YDR001C, strain nth1, hits give low values 0.983 | locus YDR069C, strain doa4, hits give low values 0.996 | locus YDR101C, strain arx1, hits give low values 0.985 | locus YDR137W, strain rgp1, hits give low values 0.937 | locus YDR150W, strain NUM1, hits give low values 1.01 | locus YDR159W, strain sac3, hits give low values 0.96 | locus YDR162C, strain NBP2, hits give low values 1.02 | locus YDR195W, strain ref2 0.968 | locus YDR297W, strain sur2, hits give low values 0.982 | locus YDR318W, strain mcm21, hits give low values 1 | locus YDR334W, strain swr1, hits give low values 0.977 | locus YDR335W, strain msn5, hits give low values 0.976 | locus YDR388W, hits give low values 1.01 | locus YDR392W, strain spt3, hits give low values 0.936 | locus YDR502C, strain sam2, hits give low values 0.991 | locus YEL003W, strain gim4, hits give low values 0.958 | locus YEL037C, strain rad23, hits give low values 0.975 | locus YEL061C, strain CIN8 (second series), hits give low values 0.983 | locus YEL061C, strain CIN8, hits give low values 1 | locus YER015W, strain faa2, hits give low values 0.987 | locus YER016W, strain bim1, hits give low values 0.992 | locus YER110C, hits give low values 0.993 | locus YER111C, strain swi4, hits give low values 0.964 | locus YER155C, strain BEM2 (second series), hits give low values 1.02 | locus YER155C, strain BEM2, hits give low values 1.01 | locus YER167W, strain BCK2, hits give low values 1.01 | locus YFR010W, strain ubp6, hits give low values 0.995 | locus YGL078C, strain dbp3, hits give low values 1.01 | locus YGL086W, strain mad1, hits give low values 0.995 | locus YGL167C, strain pmr1, hits give low values 0.986 | locus YGL173C, strain kem1, hits give low values 0.975 | locus YGL227W, strain vid30, hits give low values 0.978 | locus YGL240W, strain doc1, hits give low values 0.994 | locus YGL248W, strain PDE1, hits give low values 1 | locus YGL253W, strain hxk2, hits give low values 0.965 | locus YGR078C, strain PAC10, hits give low values 1.03 | locus YGR135W, strain pre9, hits give low values 0.993 | locus YGR229C, strain SMI1, hits give low values 1.01 | locus YGR252W, strain gcn5, hits give low values 0.965 | locus YHR013C, strain ard1, hits give low values 0.96 | locus YHR027C, strain rpn1, hits give low values 0.99 | locus YHR030C, strain SLT2, hits give low values 0.999 | locus YHR079C, strain IRE1 (second series), hits give low values 0.991 | locus YHR094C, strain hxt1, hits give low values 1 | locus YHR129C, strain ARP1, hits give low values 1 | locus YHR142W, strain chs7, hits give low values 0.973 | locus YHR200W, strain rpn10, hits give low values 1 | locus YIL066C, strain RNR3, hits give low values 1.01 | locus YIL073C, strain SPO22, hits give low values 0.991 | locus YIL125W, strain kgd1, hits give low values 1 | locus YIR030C, strain dcg1, hits give low values 0.999 | locus YJL092W, strain hpr5, hits give low values 0.979 | locus YJL095W, strain BCK1 (second series), hits give low values 0.995 | locus YJL095W, strain BCK1, hits give low values 1 | locus YJL115W, strain asf1, hits give low values 0.973 | locus YJL129C, strain trk1, hits give low values 1.01 | locus YJL134W, strain LCB3, hits give low values 1.01 | locus YJL154C, strain vps35, hits give low values 0.977 | locus YJL164C, strain tpk1, hits give low values 0.977 | locus YJL166W, strain qcr8, hits give low values 0.998 | locus YJL168C, strain set2, hits give low values 0.999 | locus YJL187C, strain SWE1 (second series), hits give low values 0.999 | locus YJL187C, strain SWE1, hits give low values 0.984

— PubChem BioAssay AID1159580 (chemical genetic matrix, 2015)
